In all, about 33,000 sequences were measured (“e-score”: median about -0.05, highest 2% from about 0.38 on). Many of the other results were omitted from the sample, so the highest values are more common in it than they were.

The target of the test is T1, SIX1-Q177R homeodomain (human, UniProt Q15475 108-198, Q177R).
T1 sequence: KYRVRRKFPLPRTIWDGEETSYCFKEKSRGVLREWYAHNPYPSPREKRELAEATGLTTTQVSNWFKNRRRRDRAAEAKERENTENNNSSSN
The test can be described thus: universal protein binding microarray; Universal all-10-mer PBM (8x60K, AMADID 030236), 300 nM GST-tagged protein, Alexa Fluor 488 anti-GST; buffer, salt, pH and temperature not stated (as in Berger); high values mean tight binding. The settings on record: protein: ivt; tags: N-terminal GST; dsDNA, one strand shown. The procedure, abridged: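 Duplicate protein binding microarrays (universal 'all 10-mer', 8×60K format) were incubated with GST-tagged homeodomains at 300 nM final concentration. Binding was quantified as 8-mer E-scores with the Universal PBM Analysis Suite.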
Take TCACACCA: the binding signal was 0.434 ± 0.00571 E-score.
TCGGGTCA: the binding signal turned out to be 0.197 ± 0.0386 E-score.
On to ACACTTGA, for which the binding signal worked out at 0.376 ± 0.0165 E-score.
For the sequence ACACCAAG, the binding signal came to 0.455 ± 0.0109 E-score.
For CCACCCGG the value was 0.201 ± 0.0191 E-score; for ACACGGCA, 0.3737 ± 0.00357 E-score.
As to CACCGCCG, the binding signal was 0.375 ± 0.0128 E-score.
As for CGTGACCC, the binding signal amounted to 0.211 ± 0.0247 E-score.
As for CACCCCGC, the binding signal came to 0.337 ± 0.0136 E-score.
For GGGATCAC the value was 0.2771 ± 0.000933 E-score; for ATAAGCAC, 0.166 ± 0.0125 E-score; for CCCCAAGA, 0.156 ± 0.0279 E-score.
With ATGGAGTG, the binding signal is 0.274 ± 0.0146 E-score.
On to AGGGATCG, for which the binding signal stood at 0.216 ± 0.00653 E-score.
As for GATACCCA, the binding signal came to 0.3616 ± 0.000587 E-score.
For ACTCTACC the value was 0.151 ± 0.0299 E-score.
Regarding CACACTGG, the binding signal turned out to be 0.264 ± 0.0213 E-score.
For AGGTATCG the value was 0.33 ± 0.00862 E-score; for GCCCCGCC, 0.175 ± 0.055 E-score; for CCAACACG, 0.377 ± 0.0116 E-score.
Regarding ACACCCAT, the binding signal amounted to 0.458 ± 0.00543 E-score.
For ACCGACCC the value was 0.192 ± 0.0372 E-score; for GCTACCCC, 0.23 ± 0.0172 E-score.
For CAACCGTG the value was 0.187 ± 0.0215 E-score; for CAGCACAC, 0.269 ± 0.0132 E-score; for ATAAACAC, 0.365 ± 0.0198 E-score.
Regarding CAGTGTAA, the binding signal came out at 0.42 ± 0.0273 E-score.
For CACTGTAC the value was 0.194 ± 0.0212 E-score; for CACCTAGG, 0.225 ± 0.0248 E-score.
For AGGTATAA the value was 0.17 ± 0.0346 E-score.
As for AAAGTGTG, the figure is 0.184 ± 0.0165 E-score; as for ATTCTACA, 0.181 ± 0.0191 E-score.
Consider CGGGTTCA, for which the binding signal turned out to be 0.175 ± 0.04 E-score.
On to CTACACTC, for which the binding signal turned out to be 0.412 ± 0.0145 E-score.
As for AGTGTGAA, the figure is 0.276 ± 0.021 E-score.
As for AAAAACAC, the figure is 0.368 ± 0.0203 E-score; as for CGTGTCAA, 0.409 ± 0.00885 E-score.
For CACGGGTA, the binding signal amounted to 0.291 ± 0.0126 E-score.
For ACCTGGTG the value was 0.322 ± 0.00697 E-score.
As for GTGTAGTA, the figure is 0.464 ± 0.0137 E-score; as for GGTGTAAA, 0.476 ± 0.0157 E-score.
For ACTGCATA the value was 0.2138 ± 0.00024 E-score; for CTTTACCC, 0.171 ± 0.0198 E-score.
For the sequence GGATCAGA, the binding signal is 0.17 ± 0.0215 E-score.
For GATGTGTA, the binding signal came to 0.19 ± 0.00781 E-score.
As for GATAATAC, the figure is 0.1568 ± 0.000269 E-score; as for ACCCCTGC, 0.235 ± 0.0269 E-score; as for ACTCTACA, 0.296 ± 0.00689 E-score.
As for ACACTTTA, the figure is 0.343 ± 0.037 E-score; as for GTATACAC, 0.411 ± 0.00685 E-score; as for GTATCAAA, 0.159 ± 0.0425 E-score.
For AACACTCA the value was 0.3999 ± 0.00301 E-score.
Turning to CCGCGACA, the binding signal stood at 0.241 E-score.
For ACACTAGT the value was 0.389 ± 0.00685 E-score.
As for ACGGGTAT, the binding signal turned out to be 0.277 ± 0.00631 E-score.
On to GTGTCTGA, for which the binding signal is 0.364 ± 0.022 E-score.
As for ACGCCGAT, the figure is 0.152 ± 0.0158 E-score.
For AGTCAGAG the value was 0.156 ± 0.0606 E-score.
For GTGGATCA the value was 0.161 ± 0.0203 E-score; for ACCCTTCC, 0.161 ± 0.0416 E-score; for AGAACCCC, 0.182 ± 0.0559 E-score.
As to CCACCCCG, the binding signal turned out to be 0.246 ± 0.0156 E-score.
For CACCGAAA the value was 0.329 ± 0.00917 E-score.
As for CACTCCAA, the binding signal turned out to be 0.161 ± 0.0414 E-score.
For CACGTTCA the value was 0.158 ± 0.0324 E-score; for ACCCCCAA, 0.312 ± 0.0125 E-score.
GGTGTACA: the binding signal came to 0.4817 ± 0.00156 E-score.
Take AAGACCCC: the binding signal came out at 0.172 ± 0.0514 E-score.
For AAGACACA the value was 0.174 ± 0.0361 E-score; for ACGCCACC, 0.194 ± 0.00825 E-score.
For ATGGGATC the value was 0.185 ± 0.00496 E-score; for ACACGGCT, 0.3983 ± 0.00124 E-score; for GTGTCTTA, 0.3629 ± 0.00242 E-score.
For ACCCAGCG the value was 0.168 ± 0.00443 E-score; for CGACCCCG, 0.255 ± 0.0544 E-score; for AGAGTGTG, 0.247 ± 0.0115 E-score.
Consider CCAACTAG, for which the binding signal came to 0.223 ± 0.00917 E-score.
Turning to ACAGAGTG, the binding signal was 0.184 ± 0.0479 E-score.
As for GGATAAAC, the figure is 0.169 ± 0.0541 E-score; as for CCCGCACA, 0.228 ± 0.0266 E-score.
For GGCAACAC the value was 0.4138 ± 0.00188 E-score; for ACCGTGTC, 0.428 ± 0.0209 E-score; for AACACCTT, 0.452 ± 0.0164 E-score.
For CTGGTGTC the value was 0.4826 ± 0.00371 E-score; for CTACACCA, 0.4741 ± 0.00151 E-score.
With GTATCGTA, the binding signal is 0.18 ± 0.0138 E-score.

(Values after publication PMC10668032, “Altered binding affinity of SIX1-Q177R correlates with enhanced WNT5A and WNT pathway effector expression in Wilms tumor”.)
